The supplement of paper PMC3334620
Over roughly 33,000 sequences, “E-score (-0.5 to 0.5)” has its median near -0.016; the highest 2% begin near 0.3. Only a selection was taken, and the highest values are over-represented in it overall.

target: T1, Yer184c (UniProt P39961); assay: PBM E-score (8-mer binding enrichment) (E-score (-0.5 to 0.5)); higher = stronger / more preferred TF binding; conditions: protein concentration: 100 nM; construct: GST-full length
T1 sequence: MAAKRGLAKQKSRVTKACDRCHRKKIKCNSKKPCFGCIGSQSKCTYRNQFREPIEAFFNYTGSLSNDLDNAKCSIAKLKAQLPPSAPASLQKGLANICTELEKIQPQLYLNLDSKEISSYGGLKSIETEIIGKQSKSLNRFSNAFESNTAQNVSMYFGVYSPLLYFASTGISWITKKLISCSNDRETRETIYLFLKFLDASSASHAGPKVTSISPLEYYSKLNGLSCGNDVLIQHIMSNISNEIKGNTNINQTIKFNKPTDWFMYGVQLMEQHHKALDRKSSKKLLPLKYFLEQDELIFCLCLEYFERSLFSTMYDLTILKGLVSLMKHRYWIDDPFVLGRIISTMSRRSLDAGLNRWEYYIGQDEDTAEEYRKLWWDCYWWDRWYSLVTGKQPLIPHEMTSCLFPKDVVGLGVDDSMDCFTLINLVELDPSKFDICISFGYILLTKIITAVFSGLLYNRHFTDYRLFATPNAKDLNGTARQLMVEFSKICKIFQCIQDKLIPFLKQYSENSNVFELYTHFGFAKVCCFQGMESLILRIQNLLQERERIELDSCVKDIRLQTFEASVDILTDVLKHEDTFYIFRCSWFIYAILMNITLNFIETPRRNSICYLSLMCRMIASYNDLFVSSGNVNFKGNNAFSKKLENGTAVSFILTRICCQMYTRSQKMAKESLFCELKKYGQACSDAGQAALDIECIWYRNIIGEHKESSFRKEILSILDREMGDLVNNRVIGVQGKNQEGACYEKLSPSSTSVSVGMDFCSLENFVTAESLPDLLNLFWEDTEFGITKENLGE
Procedure: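 Universal 'all 10-mer' protein binding microarrays (Agilent AMADID 015681) probed with GST-tagged S. cerevisiae TFs (full-length or DBD) made by in vitro transcription/translation (PURExpress), about 100-200 nM. Bound TF was detected with fluorescent anti-GST. Each ungapped 8-mer (which stands for itself and its reverse complement) is scored by the PBM enrichment score (E-score), a modified Wilcoxon-Mann-Whitney statistic from -0.5 to +0.5, computed with the Universal PBM Analysis Suite. Scale: above 0.35 generally sequence-specific binding.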

Row | Sequence | PBM E-score
1 | ACCACGGA | 0.107
2 | ATTCCCGG | 0.384
3 | GGCAGGTA | -0.0757
4 | CCGGCTGA | 0.327
5 | CCGGATCG | 0.352
6 | TATATAAA | 0.289
7 | CATGCTTA | -0.103
8 | CCGGCGCC | 0.354
9 | CCGGACCC | 0.235
10 | CGAACCGA | 0.328
11 | AATCCGCT | -0.0489
12 | CCGGTAAA | 0.321
13 | AATCCGTA | 0.0372
14 | AGCGGAGA | -0.0382
15 | GATAACAC | 0.0102
16 | AGCATTTA | 0.0356
17 | TCGATTAA | 0.148
18 | ACGTTGCC | -0.14
19 | ACTTGCCA | -0.078
20 | ACTAAGGC | -0.0457
21 | ACACCGGA | 0.246
22 | ACGAACAA | 0.275
23 | TAAATTCA | -0.0563
24 | CCTGTCAG | -0.101
25 | GATCGGAC | 0.322

Row | Sequence | PBM E-score
26 | ATTGTGAG | 0.09
27 | AAGCAGAC | -0.195
28 | CATCCGAG | 0.212
29 | AAAATTAA | 0.168
30 | CTGAATAA | 0.134
31 | GCCGGCCA | 0.348
32 | ATCCGATG | 0.327
33 | CTGTGGGC | -0.192
34 | CGGATACG | 0.247
35 | ACCCGAGG | -0.00171
36 | ACCTTGCA | -0.197
37 | GAATGCTC | -0.157
38 | AGTAACTA | 0.173
39 | GGATCCGA | 0.242
40 | ATAGGAGG | -0.285
41 | GGCGCCAA | -0.0615
42 | CGGCCGCA | 0.277
43 | CAGCGTAC | -0.147
44 | CCCGGAAG | 0.259
45 | GACCCGGA | 0.212
46 | CTTCGGCC | 0.272
47 | AAAGGAAA | 0.203
48 | CACCTTGA | -0.151
49 | CAATGGAG | -0.164
50 | CTCGGCGA | 0.399

Row | Sequence | PBM E-score
51 | CCGCGGAC | 0.295
52 | AAATATGT | 0.304
53 | ACGGTCCG | 0.161
54 | ATGCGGCG | 0.0251
55 | AGCTCGGA | 0.159
56 | GTCTCGCA | -0.0807
57 | TCCGGTAA | 0.387
58 | ATCAACTA | 0.178
59 | GCGGACAA | 0.298
60 | CAATTAAG | 0.21
61 | ATGTTCCA | 0.016
62 | GAACTTGC | 0.0842
63 | CTTGGTCC | 0.0693
64 | CGGCTCAG | 0.337
65 | AGCCGAAA | 0.364
66 | CGAATTTC | 0.276
67 | GCGGAAAA | 0.216
68 | ATTCCGAA | 0.388
69 | TGGAACCA | 0.138
70 | GTGCACAA | -0.028
71 | GGGCCTTA | -0.209
72 | CCTTCGGA | 0.327
73 | AGAACAGA | 0.0872
74 | ACTTCGGG | 0.0741
75 | GCTTCGCA | -0.163

Row | Sequence | PBM E-score
76 | AAGCCGCA | 0.161
77 | CACTCCGA | 0.0993
78 | CTAAAGTC | -0.0167
79 | AATTAAAA | 0.202
80 | ACCTACAC | -0.309
81 | CATCTTGC | 0.0249
82 | ATACCGAA | 0.322
83 | CTCGGATA | 0.305
84 | ATCCGGGG | 0.262
85 | ACGAAGAA | 0.258
86 | ACAACGGG | 0.00646
87 | CCCCGGCA | 0.0621
88 | ACGGAACT | 0.197
89 | CCATTAAG | -0.0869
90 | AGGTCGGG | -0.168
91 | ATCGGTCC | 0.0402
92 | CATGAGGG | -0.212
93 | CATTCCGA | 0.278
94 | GATAAAAA | 0.29
95 | GTGGCCAC | -0.0584
96 | CGCATGAG | -0.284
97 | ATTCCGGG | 0.356
98 | AGTCGCAA | -0.0383
99 | CGATAAAA | 0.333
100 | ATCCGGGA | 0.258

Row | Sequence | PBM E-score
101 | CGATCACG | 0.165
102 | AGACCGAA | 0.305
103 | CGCCGAAC | 0.345
104 | GATTCCCA | -0.0287
105 | CCAGGGTA | -0.174
106 | CGAGCTCA | 0.144
107 | ACATCCGC | 0.252
108 | GCCCGGAA | 0.359
109 | AACGGAAT | 0.365
110 | CCGGGGAA | 0.267
111 | GCCGGGAC | 0.263
112 | CTTCGGGC | -0.0555
113 | GATAATTA | 0.318
114 | GGGTCAAA | 0.0026
115 | ATGTTCAA | 0.134
116 | CAACTGAC | -0.106
117 | GCAGGAAA | -0.0351
118 | ACAATTGT | 0.097
119 | CGGAACGA | 0.306
120 | CCGGCAAG | 0.331
121 | AAGCTATC | 0.191
122 | AGGCGATA | -0.12
123 | AGTATCCA | -0.00531
124 | GCATCCCC | -0.168
125 | ACCGTTGG | -0.244

Row | Sequence | PBM E-score
126 | GAGCCCGC | -0.212
127 | TGATAAAA | 0.178
128 | AGGATCAA | 0.14
129 | ATGGACAT | 0.0596
130 | AACCGAGA | 0.229
131 | CACCGAAC | 0.143
132 | AGCCGGTA | 0.306
133 | CCGAACCA | 0.154
134 | CCGGGTAC | 0.117
135 | GTTTCCGA | 0.286
136 | GATTCCGC | 0.0917
137 | TGCCGACA | 0.222
138 | ACAGCGGC | -0.0827
139 | AAAATCGG | 0.15
140 | GGTCTTAA | -0.104
141 | GCGGAAAC | 0.0908
142 | GCCGCCGA | 0.264
143 | CTCTCGGC | 0.238
144 | GCGGCACC | 0.23
145 | ATCTCTTC | 0.0858
146 | GGTAAGCA | -0.146
147 | GATTAAAA | 0.296
148 | ACTCTTCT | -0.0645
149 | AGGGAACA | 0.00359
150 | AACTCGAT | 0.12

Row | Sequence | PBM E-score
151 | GCCGCTCA | -0.0363
152 | CGGCTTCA | 0.345
153 | CAAAGGGA | -0.166
154 | AGAAATTA | 0.354
155 | ATCTCCGA | 0.36
156 | ACAGCCGA | 0.0776
157 | GCGAACAA | 0.246
158 | CTCTCCCA | -0.211
159 | CTTTGCCA | 0.034
160 | TCCGGCCA | 0.218
161 | CGGGAAAG | 0.138
162 | ACCCGCGT | -0.0424
163 | CGAGACGA | -0.0371
164 | ATCCGGTA | 0.206
165 | AACCGAGT | 0.0155
166 | GAGCATCC | -0.111
167 | CCTGTAGA | -0.094
168 | ATGTGCCG | 0.18
169 | TGCAAACA | -0.168
170 | ATTTAGTA | 0.328
171 | ATATTAAA | 0.368
172 | ATACTCCA | -0.081
173 | GTTTAATA | 0.155
174 | AAGATACC | 0.187
